# Source: PubChem BioAssay
# Compounds with a hit are over-represented: about 2.9% of the library has one in this group of screens.
# FID counter – fluorescent intercalator displacement, NS3 helicase counter-screen. AID 1845. hit rate 0.17% among 290,000. inhibition, % at 7.9 µM. DNA fluorescent intercalator displacement, fluorescence; in the data active = inhibition above about 37%;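 also: higher means more ethidium bromide displaced from hairpin DNA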
# MEKK2mut PB1 HTS – signal of MEK5 binding to mutant human MEKK2 PB1 domain. percent response, % at 10 µM. hit rate 0.35% among 290,000. bead flow cytometry, Alexa488-MEK5 binding to MEKK2 mutant; in the data active = percent response above about 24%, passing the limit was not always enough
# MEKK2 WT-MEK5 – raises or lowers MEK5 binding to wildtype human MEKK2 PB1 domain; Q9Y2U5; bead flow cytometry, Alexa488-MEK5 binding to MEKK2 WT; actives lie on both sides; binding response (% of control), % at 10 µM; hit rate 1.1% among 290,000; in the data active = binding response below about 67% or above about 130%
# MEKK3 PB1 HTS – raises or lowers MEK5 binding to the human MEKK3 PB1 domain; Q99759; bead-based flow cytometry, Alexa488-MEK5 binding to MEKK3; actives lie on both sides; 0 = blocked by unlabeled MEK5, 100 = vehicle; binding response (% of control), % at 10 µM; hit rate 1.4% among 290,000;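 active = binding response more than 3 SD above or below the average of its plate-row segment, actives on both sides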;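 also: Alexa488 bead fluorescence after subtracting the streptavidin-only scavenger bead signal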
# Target sequence (Q99759 whole entry, looked up, the tested form may be a part): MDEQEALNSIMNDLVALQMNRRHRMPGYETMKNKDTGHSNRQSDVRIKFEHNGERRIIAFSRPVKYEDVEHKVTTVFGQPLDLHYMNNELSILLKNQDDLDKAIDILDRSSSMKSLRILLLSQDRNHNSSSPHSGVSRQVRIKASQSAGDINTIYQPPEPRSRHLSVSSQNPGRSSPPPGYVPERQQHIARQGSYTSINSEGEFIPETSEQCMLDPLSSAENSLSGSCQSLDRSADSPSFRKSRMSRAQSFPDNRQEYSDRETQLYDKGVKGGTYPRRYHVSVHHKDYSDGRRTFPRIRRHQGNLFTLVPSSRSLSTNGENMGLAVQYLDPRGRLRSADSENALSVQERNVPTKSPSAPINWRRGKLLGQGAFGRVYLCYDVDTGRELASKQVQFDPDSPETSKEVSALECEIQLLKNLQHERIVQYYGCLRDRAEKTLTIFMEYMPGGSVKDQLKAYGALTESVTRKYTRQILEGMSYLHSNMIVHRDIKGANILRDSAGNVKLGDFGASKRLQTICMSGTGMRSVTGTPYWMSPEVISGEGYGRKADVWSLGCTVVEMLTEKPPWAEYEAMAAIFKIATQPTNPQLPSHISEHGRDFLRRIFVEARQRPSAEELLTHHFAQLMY
# dFosB activator – mouse delta FosB homodimer activation; AID 493131; hit rate 0.99% among 340,000; purified delta FosB, TAMRA-CDK5 oligo fluorescence polarization; percent of positive-control signal above neutral wells; activation, % at 25 µM;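 active = mean activation above about 17%, with every replicate also reaching it, limit read from the data, passing the limit was not always enough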
# A number is an active result; . = inactive; / = no result shown; [ ] = remark or other dose.
SMILES,FID counter,MEKK2mut PB1 HTS,MEKK2 WT-MEK5,MEKK3 PB1 HTS,dFosB activator
Cc1cccc2c1-c1sc(C(=O)NCCCN3CCC(C)CC3)cc1CO2,.,29,186,.,.
C[C@H]1CN=C2N(CCNC(=O)CCC3CCCCC3)[C@H](Cc3ccc(O)cc3)CN21,.,.,.,.,.
O=C(CSc1nncs1)Nc1ccc(Cl)cc1C(F)(F)F,/,/,/,/,.
O=C1CC(c2cc(Br)ccc2F)c2cc3c(cc2N1)CCC3 (stereo unspecified),.,.,.,.,41
COc1ccc(NC(=S)N(CCCN2CCCC2)Cc2cccn2Cc2ccc(Cl)cc2)cc1Cl,.,161,293,.,48
Cc1ccnc2nc(C(=O)OCC(=O)NCc3cccc(Cl)c3)nn12,/,/,/,/,.
COc1ccccc1C(CNC(=O)c1cc(S(=O)(=O)N2CCOCC2)ccc1C)N1CCCC1 (stereo unspecified),/,/,/,/,.
O=C(Cc1ccccc1)Nc1ccc(N2CCCC2)cc1,.,.,.,.,68
Cc1ccc(S(=O)(=O)NNC(=O)Nc2ccccc2F)c(C)c1,.,.,.,.,.
Cc1ccccc1OCC(=O)Nc1ccc2c(c1)n(C)c(=O)n2C,.,.,.,.,.
CC(C)C[C@H](NC(=O)[C@@H]1Cc2ccccc2CN1C(=O)OC(C)(C)C)C(=O)NCC1CCC(C(=O)O)CC1 (stereo partly specified),.,.,.,.,.
O=C(NCCNC(=O)c1ccccc1F)c1ccco1,.,.,-12[inhibitor],0.0[inhibitor],.
CCOC(=O)c1nn(-c2ccc(F)cc2)c2nc(Nc3ccccc3)cc(=O)n12,.,.,.,.,.
CCOc1ccccc1NC1=NCC(=O)N1Cc1ccc(F)cc1,.,.,.,.,.
COc1cc(/C=C2\SC(=S)N(NC(=O)c3ccc(O)cc3)C2=O)ccc1O,.,.,.,.,28
CN(C)CCC(O)c1ccccc1 (stereo unspecified),.,.,-4.0,.,.
CC(c1ccccc1)N1C(=O)c2ccc(C(=O)Nc3ccccc3C(=O)O)cc2C1=O (stereo unspecified),43,.,.,.,.
CC(C)CN1C(=O)/C(=C/c2c(N3CCc4ccccc4C3)nc3ccccn3c2=O)SC1=S,.,77,/,22[inhibitor],/
O=S(=O)(Nc1ccc(N2CCCCC2)cc1)c1ccccc1F,.,.,.,.,/
O=C(CSc1nnnn1-c1ccccc1)Nc1nsc(-c2ccccc2)n1,.,.,.,.,.
CC1CC(C)CN(C(=O)c2cc(S(=O)(=O)N3CCCCC3)ccc2Cl)C1 (stereo unspecified),/,/,/,/,.
CC[n+]1c(/C=C/c2ccc(N(C)C)cc2)ccc2ccccc21,.,.,4.0,.,53
CCN1CCN(C(=S)Nc2ccc3nc(N4CCN(CC)CC4)cc(C)c3c2)CC1,46,.,.,.,.
O=C1OC(c2cccs2)=N/C1=C\c1ccc(-c2ccccc2Cl)o1,.,82,62,.,.
[N-]=[N+]=NC(c1ccccc1)c1nc2ccccc2[nH]c1=O (stereo unspecified),.,.,.,.,.
SMILES,FID counter,MEKK2mut PB1 HTS,MEKK2 WT-MEK5,MEKK3 PB1 HTS,dFosB activator
Cn1c(NCC(O)c2ccccc2)nc2c1c(=O)n(Cc1ccc(Cl)c(Cl)c1)c(=O)n2C (stereo unspecified),.,.,.,.,.
O=C(CC1S/C(=N/N=C/c2c[nH]c3ccccc23)NC1=O)Nc1ccccc1 (stereo unspecified),.,.,.,.,.
COc1ccc(-c2noc(CCC(=O)N3CCN(c4ccc(Cl)cc4)CC3)n2)cc1,/,/,/,/,.
CC1CCCN(CCCNC(=O)c2cc3c(Cl)nc4ccccc4c3s2)C1 (stereo unspecified),.,54,189,.,.
Cc1nc(NC2=NCN(CCCN3CCOCC3)CN2)nc2c(C)cccc12,.,/,/,/,32
O=C(CCCc1ccccn1)c1cccc2ccccc12,/,/,/,/,.
Cn1c(SCC(=O)N/N=C/C=C\c2ccccc2[N+](=O)[O-])nc2ccccc21,.,.,.,.,20
COc1ccc(NC(=O)CSc2nc3n[nH]c(C)c3c(=N)n2-c2ccc(Cl)c(C)c2)cc1OC,.,.,.,.,44
CN(C)CCNC(=O)c1cccc2nc3cccc(F)c3nc12,/,/,/,/,33
CC(=O)Nc1ccc(S(=O)(=O)NC2=NCN(c3ccc([N+](=O)[O-])cc3)CN2)cc1,.,.,.,.,24
O=C(/C=C/c1ccc(Cl)c([N+](=O)[O-])c1)Nc1ccc(N2CCCC2)cc1,.,.,.,.,28
COc1cc(-c2cc(C(=O)Nc3ccc(C)c(S(=O)(=O)N4CCOCC4)c3)c3ccccc3n2)cc(OC)c1OC,/,/,/,/,33
CCOC(=O)c1cc(C(C)=O)c(=O)[nH]c1C,.,.,.,.,.
COc1ccc(CNC(=O)c2cc(=O)c3cc(C)ccc3o2)cc1,.,.,.,.,17
COc1cc(NC(C)CCCNC(C)C)c2ncccc2c1OC (stereo unspecified),/,/,/,/,.
Cc1c(C)n(C)c2ccc(C(=O)NCCCN(C)C3CCCCC3)cc12,.,.,145,.,.
Cc1ccc(S(=O)(=O)N2CCN(C)CC2)cc1C,.,.,.,.,.
O=C(OCC(=O)N1CCN(c2ccccc2)CC1)c1cccc([N+](=O)[O-])c1,/,/,/,/,.
CCCN(CCC)CCCNC(=S)Nc1ccc2nc(N3CCN(C)CC3)cc(C)c2c1,44,.,.,.,.
COc1ccc(NC(=S)N(CCCN2CCC(C)CC2)Cc2cccs2)cc1Cl,.,.,.,.,.
Nc1cc(S(=O)(=O)Nc2ccccc2Cl)ccc1N1CCOCC1,.,.,.,.,.
CN(CCCNC(=O)c1cc2c(Cl)nc3ccccc3c2s1)Cc1ccccc1,.,.,193,.,.
CCn1nc(C(=O)NCc2nnc3ccccn23)c2ccccc2c1=O,/,/,/,/,.
OCCNc1c2ccccc2nc2ccccc12,.,.,.,.,20
CCOC(=O)c1ccc(NC(=O)CCc2nc(-c3ccccc3Cl)no2)cc1,.,.,.,.,.
SMILES,FID counter,MEKK2mut PB1 HTS,MEKK2 WT-MEK5,MEKK3 PB1 HTS,dFosB activator
CCOC(=O)/C=C1/SCC(=O)N1CC(=O)c1ccc[nH]1,/,/,/,/,.
CCCCN(CC)C(=O)Cc1ccccc1OC,.,.,.,.,.
COc1ccc(C2c3[nH]c4ccccc4c3CCN2Cc2cccn2-c2ncccn2)cc1C (stereo unspecified),.,.,.,.,32
CN(C)CCOC(=O)/C(=C/c1cn(C)c2ccccc12)NC(=O)c1ccccc1,.,.,.,.,.
Oc1c(/C=C/C=C/C=Nc2ccccc2)sc(=S)n1Cc1ccccc1,.,.,/,21[inhibitor],/
Cc1cc(C)nc(-n2nc(C)c(Br)c2Nc2ccc(Br)cc2)n1,.,.,.,.,.
Cc1ccc(S(=O)(=O)Nc2cc(S(=O)(=O)N3CCOCC3)ccc2NCC2CCCO2)cc1 (stereo unspecified),/,/,/,/,.
